Here are results for 6 compounds from PubChem BioAssay (NCATS).

Assay [1] addresses Lysosomal acid glucosylceramidase (Homo sapiens) (UniProt P04062). The assay is described as follows: Glucocerebrosidase-p2 (AID 348; in the data active means potency below about 10 µM; further: potency means the concentration at half of the fitted maximal effect). The conditions noted are these: purified GBA, blue fluorogenic substrate, 40 min. Summed up: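 Normal human glucocerebrosidase (0.2 nM) with blue fluorogenic substrate (80 uM final) in citrate/phosphate pH 5.9 with 10mM sodium taurocholate, 0.01% tween-20; 40 min RT, NaOH/glycine stop; fluorescence Ex 365/Em 440; AC50 from a titration from 0.6 nM upwards.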

Assay [2] is described as follows: AP1 Signaling Pathway (AID 357; active means well fitted curve in either direction with a large enough effect, not every such curve was filed as active;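 further: ME-180 reporter cells stimulated with EGF at its EC50 level; on the % scale 0 is the no-effect control and ±100 the full control effect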). The conditions noted are these: ME-180 AP-1-bla reporter, EGF-induced, beta-lactamase ratio, 5 h; at 7.69 µM (top of the series) unless noted. Summed up:
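Cells are seeded overnight, exposed to compound titrations and an EC50 level of EGF for 5 hours at 37 °C, then loaded with CCF4 dye for 2.5 hours. Beta-lactamase activity under the AP-1 element is read as a blue/green ratio.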

For assay [3], the target named is Cytochrome P450 1A2 (Homo sapiens) (UniProt P05177). Nature of the assay: p450-cyp1a2 (AID 410; calls by dose curve; further: potency means the concentration at half of the fitted maximal effect;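 on activity change, negative = inhibition: -100% = full effect of reference inhibitor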). The conditions noted are these: recombinant CYP1A2, luciferin-ME demethylation, luminescence; series mostly up to 57 µM. Summed up:
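20nM CYP1A2, 100uM Luciferin-ME (=Km), 100mM KPO4; cpd 10 min RT; +NADPH regen, 60 min RT; stop/detect 20 min; luminescence. Normalized to furafylline 57 uM = full inhibition.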

Assay [4] addresses Glucocorticoid receptor (Homo sapiens) (UniProt P04150). Nature of the assay: GR-EFC Redistribution (AID 451; calls by dose curve; further: potency means the concentration at half of the fitted maximal effect). The note with it: CHO-K1 GR-EFC translocation, beta-gal luminescence, 2 h. Summed up:
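Translocation of GR-ED fusion to nuclear EA restores b-gal, read by luminescence after 1 h room-temperature detection. Engineered CHO-K1 biosensor cells, 1,000/well, exposed 2 h at 37 C to titrations up to 46 uM final.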

The target of assay [5] is 3',5'-cyclic-AMP phosphodiesterase 4B (Homo sapiens) (UniProt Q07343). The assay is described as follows: qHTS Assay for Inhibitors of PDE-IV (AID 607; active means well fitted activation curve with a large enough effect in the main read-out, with a control signal flat, not every such curve was filed as active; further: % of control where 0% means no effect). The conditions noted are these: HEK293 ACTOne CNG channel cells, membrane potential fluorescence; series mostly up to 22.9 µM. Put shortly:
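The readout is membrane depolarisation from a cAMP-sensing CNG channel, detected with a potential dye at ex 535/em 590. Cells were HEK293-derived (endogenous PDE-IV) at 1000 cells/well, titrated up to 22.9 uM final.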
Background: Quantitative high-throughput screening tests each substance at several concentrations.

Assay [6] concerns the target Cytochrome P450 3A4 (Homo sapiens) (UniProt P08684). Nature of the assay: qHTS Assay for Inhibitors and Substrates of Cytochrome P450 3A4 (AID 884). Further: nearly all actives have a fitted effect of over 50% in size. Further: potency means the concentration at half of the fitted maximal effect. The note with it: recombinant CYP3A4, Luciferin-PPXE luminescence; series mostly up to 57.1 µM. Put shortly: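 Luminescent readout of luciferin produced by CYP3A4 (20 nM) dealkylation of Luciferin-PPXE, 25 uM (its KM). NADPH-driven reaction ran 60 min at RT after 10 min compound preincubation; data scaled to 57 uM ketoconazole as 100% inhibition.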

The target is the same in assay [7]. Nature of the assay: qHTS Assay for Activators of Cytochrome P450 3A4 (AID 885). Further: nearly all actives have a fitted effect of over 65% in size. Further: potency means the concentration at half of the fitted maximal effect. The note with it: recombinant CYP3A4, Luciferin-PPXE luminescence, 60 min; series mostly up to 57.1 µM. Put shortly: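 Activators are scored by enhanced luminescence from CYP3A4 conversion of luciferin-PPXE (25uM, equal to KM) to luciferin, after 60 min at RT with an NADPH-regenerating system.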

Assay [8] in a line: qHTS Assay for Lipid Storage Modulators (AID 1519; calls by dose curve). The conditions noted are these: Drosophila S3 cells, BODIPY lipid droplet/cell ratio, laser cytometry, cells loaded with oleic acid; for activity change, negative = inhibition: at 57.5 µM (top of the series). Summed up: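 Cells seeded at 5,000 per well were treated with compounds over a concentration series and loaded with oleic acid (400 uM, as added). Lipid droplet fluorescence (488 nm excitation, 500-530 nm channel) was read by laser-scanning cytometry and normalized to 20 uM Triacsin C.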

Assay [9] in a line: Primary qHTS for small molecule stabilizers of the endoplasmic reticulum resident proteome: Secreted ER Calcium Modulated Protein (SERCaMP) assay (AID 1508630). Further: on the % scale 0 is the no-effect control and ±100 the full control effect. The conditions noted are these: SH-SY5Y GLuc-SERCaMP (Gaussia luciferase released on ER calcium loss) secretion, thapsigargin, luminescence; series mostly up to 38.4 µM. Summed up: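 The SH-SY5Y reporter protocol was run at 3 concentrations up to 38.3 uM (primary) or 11 concentrations (follow-up): 16 h compound, 100 nM thapsigargin for 4 h, then extracellular luciferase luminescence.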

A short description of assay [10]: NFAT Signaling Pathway (AID 444; active means well fitted curve in either direction with a large enough effect, not every such curve was filed as active;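 further: carbachol stimulus at about its EC50 of 1 µM final; on the % scale 0 is the no-effect control and ±100 the full control effect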). The conditions noted are these: Jurkat NFAT-bla M1, carbachol, beta-lactamase ratio, 5 h; at 7.69 µM (top of the series) unless noted. Summed up:
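Read-out: CCF4 FRET ratio (460 nm/530 nm) after 1 h RT dye loading, used for %activity and AC50 from titration series. Cells: Jurkat NFAT-β-lactamase/M1 line, treated with compound plus 1 uM carbachol for 5 h, 37 °C.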

The nature of assay [11]: Stat Signaling Pathway (AID 446; active means well fitted curve in either direction with a large enough effect, not every such curve was filed as active;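 further: ME-180 cervical cancer cells given 40 pM IL-6 alongside compound; SIE-controlled beta-lactamase reporter measured as 460/530 nm FRET emission ratio; on the % scale 0 is the no-effect control and ±100 the full control effect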). The note with it: ME-180 (cervical carcinoma) SIE beta-lactamase reporter, IL-6 stimulated, 5 h; at 7.69 µM (top of the series) unless noted. Summed up:
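Emission at 460 and 530 nm (excitation 405 nm) reports SIE-controlled beta-lactamase in ME-180 cells. Cells received compound with 40 pM IL-6 for 5 hrs at 37 C; data scaled between 300 pM IL-6 and 125 nM JAK-inhibitor controls.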

Assay [12] has as its target Glucocorticoid receptor (Homo sapiens) (UniProt P04150). Nature of the assay: GR-GFP Redistribution (AID 450;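 active means compounds whose dose series gives a full or clear partial fitted curve of increased nuclear translocation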; further: potency means the concentration at half of the fitted maximal effect). The note with it: U2OS GR-GFP nuclear translocation, laser cytometry, 2 h.
Assay [13] addresses Mitogen-activated protein kinase 10 (Mus musculus) (UniProt Q61831). Nature of the assay: JNK3 AlphaScreen Assay (AID 530; active means well fitted curve in either direction with a large enough effect, not every such curve was filed as active). The conditions noted are these: JNK3 lysate, c-Jun phosphorylation; series mostly up to 57.1 µM. Summed up: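 Kinase buffer: 20 mM Tris-HCl pH 7.6, 10 mM MgCl2, 1 mM DTT, 0.1 mM Na3VO4, 0.01% Tween-20; ATP 10 uM. Substrate biotin-GST-cJun(1-79), enzyme from activated HepG2 lysates. Detection by Ser73 phospho-antibody AlphaScreen.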
(In Alpha technology, singlet oxygen from a donor bead excites a nearby acceptor bead.)

A short description of assay [14]: Confirmation and Secondary Assay for Modulators of Hemoglobin Beta Chain Splicing at IVS2 654 locus (AID 910).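 Further: HeLa cells stably carrying EGFP split by mutant beta-globin IVS2-654 intron; per-well total GFP intensity by laser scanning cytometry after 2-day treatment; % of control where 0% means no effect.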 The note with it: HeLa EGFP-654 splicing reporter, GFP fluorescence, 48 h; series mostly up to 38.3 µM. Put shortly: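 Readout: per-well total peak green fluorescence (488 nm ex, 500–520 nm em) from objects 5–250 µm, reflecting correct splicing of an EGFP-654 reporter. Compounds were applied for 2 days at 37 °C to overnight-plated HeLa EGFP-654 cells; controls were DMSO and 500 nM IVS2-654 PNA.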

Assay [15] can be described thus: Confirmation and Secondary Assay for Modulators of Hemoglobin Beta Chain Splicing at IVS2 705 locus (AID 930).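 Further: HeLa cells stably expressing the EGFP-705 splicing reporter; GFP fluorescence per well restored by corrected splicing of the IVS2-705 intron in EGFP; % of control where 0% means no effect.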 The note with it: HeLa EGFP-705 splicing reporter, GFP fluorescence, 48 h; series mostly up to 38.3 µM. Put shortly:
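Fluorescence gain (488 nm laser, 500-520 nm PMT) reflects restored correct splicing of a mutant IVS2-705 intron inside EGFP in stably transfected HeLa cells after 2-day compound treatment.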

For assay [16], the target named is Ubiquitin carboxyl-terminal hydrolase 1 (Homo sapiens) (UniProt O94782). The assay is described as follows: Inhibitors of USP1/UAF1: Pilot qHTS (AID 504865).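 Further: rhodamine fluorescence freed from ubiquitin-rhodamine substrate followed over time; top concentration of the series differs between compounds; on the % scale 0 is the no-effect control and ±100 the full control effect; nearly all actives have a fitted effect of over 35% in size.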 The note with it: purified USP1/UAF1, Ub-rhodamine cleavage fluorescence; series mostly up to 54.9 µM. Summed up:
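Kinetic fluorescence assay: 1nM USP1/UAF1, 15 min compound preincubation, then 150nM Ub-Rho; 480/540 nm.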

Assay [17] addresses Cytochrome P450 2D6 (Homo sapiens) (UniProt P10635). Nature of the assay: qHTS Assay for Inhibitors and Substrates of Cytochrome P450 2D6 (AID 891). Further: nearly all actives have a fitted effect of over 60% in size. Further: potency means the concentration at half of the fitted maximal effect. The note with it: recombinant CYP2D6, luciferin-ME EGE luminescence; series mostly up to 57.1 µM. Put shortly:
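Luminescent read-out of luciferin formed by 5 nM human CYP2D6 demethylating 30 uM Luciferin-ME EGE (Km level) over 60 min at room temperature after NADPH regeneration addition. Data normalized to full inhibition by 1.43 uM quinidine.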

Assay [18] concerns the target Dual specificity protein kinase CLK4 (Homo sapiens) (UniProt Q9HAZ1). The assay is described as follows: qHTS Assay for Inhibitors of CDC-like Kinase 4 (ADP-Glo Assay) (AID 1771). Further: potency means the concentration at half of the fitted maximal effect; nearly all actives have a fitted effect of over 70% in size. The note with it: recombinant CLK4, ADP-Glo luminescence; series mostly up to 80 µM. Put shortly:
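25 nM Clk4, 100 uM RS peptide, 1 uM ATP (final); 2 mM MgCl2, 0.5 mM EGTA, 2.5 mM DTT, 0.01% Triton X-100; 1 hr RT. ADP-Glo readout: ATP depletion 45 min, conversion/luciferase 30 min, luminescence.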

Assay [19] shares this target. The assay is described as follows: qHTS Assay for Inhibitors of CDC-like Kinase 4 (ADP-FP Assay) (AID 1795).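 Further: recombinant human CLK4 phosphorylating RS repeat peptide at 1 µM ATP; on the % scale 0 is the no-effect control and ±100 the full control effect; nearly all actives have a fitted effect of over 60% in size.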 The note with it: Transcreener ADP fluorescence polarization; series mostly up to 50 µM. Put shortly: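 Inhibition of ADP formation by 6.25 nM Clk4 is measured using 1 uM ATP and 100 uM RS repeat peptide over one hour. Produced ADP displaces a fluorescent tracer from antibody, lowering polarization.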

Setting [20] is: measured here: cell count channel max response.
Setting [21] is: measured here: lipid channel max response.

Results filed as inconclusive are left out. Calls of active or inactive are those of the source. Unless noted, the call rests on the fitted dose curve; in most records, active means well fitted curve in the direction sought with a large enough effect; inconclusive means small, poorly fitted or top-dose-only effect, or another doubt; inactive means no such curve, though single readings can be large; an effect the other way counts as inactive or inconclusive.

Sequence of Glucocorticoid receptor (Homo sapiens) (P04150 whole entry, looked up, the tested form may be a part): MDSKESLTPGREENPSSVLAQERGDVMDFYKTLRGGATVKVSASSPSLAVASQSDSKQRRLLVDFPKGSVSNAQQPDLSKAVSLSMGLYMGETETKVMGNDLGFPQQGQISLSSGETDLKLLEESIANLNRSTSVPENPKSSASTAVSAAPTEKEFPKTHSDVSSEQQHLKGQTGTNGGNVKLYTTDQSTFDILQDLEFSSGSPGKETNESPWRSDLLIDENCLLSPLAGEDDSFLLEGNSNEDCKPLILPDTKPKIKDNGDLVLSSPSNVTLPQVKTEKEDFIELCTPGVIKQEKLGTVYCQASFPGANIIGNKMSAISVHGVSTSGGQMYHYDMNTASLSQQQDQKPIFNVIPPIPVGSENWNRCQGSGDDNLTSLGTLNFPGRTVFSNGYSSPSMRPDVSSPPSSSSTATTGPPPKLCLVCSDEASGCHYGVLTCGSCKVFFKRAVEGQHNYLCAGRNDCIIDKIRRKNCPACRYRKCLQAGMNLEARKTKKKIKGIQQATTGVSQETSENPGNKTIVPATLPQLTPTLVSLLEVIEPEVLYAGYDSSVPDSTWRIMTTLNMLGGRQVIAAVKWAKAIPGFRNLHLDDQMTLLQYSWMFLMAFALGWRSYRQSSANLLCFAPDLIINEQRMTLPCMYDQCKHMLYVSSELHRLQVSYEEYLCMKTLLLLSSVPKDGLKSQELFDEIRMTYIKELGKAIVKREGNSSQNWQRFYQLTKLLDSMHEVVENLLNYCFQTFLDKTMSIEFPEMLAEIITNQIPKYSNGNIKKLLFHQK
Sequence of Cytochrome P450 3A4 (Homo sapiens) (P08684 whole entry, looked up): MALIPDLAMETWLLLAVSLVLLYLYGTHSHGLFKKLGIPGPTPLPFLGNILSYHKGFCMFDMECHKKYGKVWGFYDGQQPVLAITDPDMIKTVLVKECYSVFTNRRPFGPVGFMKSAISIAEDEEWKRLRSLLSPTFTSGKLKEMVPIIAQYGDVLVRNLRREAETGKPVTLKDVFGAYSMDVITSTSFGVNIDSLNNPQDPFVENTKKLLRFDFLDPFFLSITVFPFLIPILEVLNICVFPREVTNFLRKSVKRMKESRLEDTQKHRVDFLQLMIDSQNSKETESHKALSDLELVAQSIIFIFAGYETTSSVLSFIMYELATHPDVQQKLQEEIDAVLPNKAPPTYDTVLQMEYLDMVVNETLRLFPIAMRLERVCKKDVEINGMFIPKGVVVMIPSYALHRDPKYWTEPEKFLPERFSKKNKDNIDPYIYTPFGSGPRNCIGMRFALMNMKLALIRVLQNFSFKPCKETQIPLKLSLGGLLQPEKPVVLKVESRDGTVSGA
Sequence of 3',5'-cyclic-AMP phosphodiesterase 4B (Homo sapiens) (Q07343 whole entry, looked up): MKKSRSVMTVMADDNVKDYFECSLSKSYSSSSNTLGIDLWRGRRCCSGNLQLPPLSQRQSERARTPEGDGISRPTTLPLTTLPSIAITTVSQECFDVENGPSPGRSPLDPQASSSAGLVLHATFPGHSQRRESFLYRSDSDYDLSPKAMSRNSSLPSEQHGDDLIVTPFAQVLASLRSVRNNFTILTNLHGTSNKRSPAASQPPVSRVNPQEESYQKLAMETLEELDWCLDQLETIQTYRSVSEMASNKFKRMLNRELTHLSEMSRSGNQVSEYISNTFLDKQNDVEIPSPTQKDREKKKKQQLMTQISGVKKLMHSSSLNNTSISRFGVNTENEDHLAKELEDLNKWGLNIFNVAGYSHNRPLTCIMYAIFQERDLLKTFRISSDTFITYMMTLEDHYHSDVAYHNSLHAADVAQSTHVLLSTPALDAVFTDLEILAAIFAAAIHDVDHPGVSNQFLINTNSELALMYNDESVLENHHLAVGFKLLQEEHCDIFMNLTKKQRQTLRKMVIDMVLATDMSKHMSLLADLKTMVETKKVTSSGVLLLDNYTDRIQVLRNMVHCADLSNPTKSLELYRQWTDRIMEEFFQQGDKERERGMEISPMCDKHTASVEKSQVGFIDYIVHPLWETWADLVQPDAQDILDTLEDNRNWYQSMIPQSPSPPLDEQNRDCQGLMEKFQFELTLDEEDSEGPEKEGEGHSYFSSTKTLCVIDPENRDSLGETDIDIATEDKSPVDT
Sequence of Cytochrome P450 1A2 (Homo sapiens) (P05177 whole entry, looked up): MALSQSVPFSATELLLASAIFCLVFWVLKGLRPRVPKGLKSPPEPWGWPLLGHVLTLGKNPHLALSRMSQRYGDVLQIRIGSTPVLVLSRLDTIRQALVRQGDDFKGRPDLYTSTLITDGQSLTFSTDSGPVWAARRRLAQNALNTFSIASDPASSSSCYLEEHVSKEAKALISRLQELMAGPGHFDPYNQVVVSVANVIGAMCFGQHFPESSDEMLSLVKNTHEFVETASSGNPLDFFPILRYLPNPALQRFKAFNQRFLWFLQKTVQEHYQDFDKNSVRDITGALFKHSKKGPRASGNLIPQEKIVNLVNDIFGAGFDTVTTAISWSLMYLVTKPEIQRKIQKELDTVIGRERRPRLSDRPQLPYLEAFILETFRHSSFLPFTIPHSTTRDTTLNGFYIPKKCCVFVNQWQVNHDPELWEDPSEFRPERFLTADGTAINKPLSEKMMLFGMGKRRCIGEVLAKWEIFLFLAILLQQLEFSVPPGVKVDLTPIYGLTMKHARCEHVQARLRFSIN
Sequence of Lysosomal acid glucosylceramidase (Homo sapiens) (P04062 whole entry, looked up): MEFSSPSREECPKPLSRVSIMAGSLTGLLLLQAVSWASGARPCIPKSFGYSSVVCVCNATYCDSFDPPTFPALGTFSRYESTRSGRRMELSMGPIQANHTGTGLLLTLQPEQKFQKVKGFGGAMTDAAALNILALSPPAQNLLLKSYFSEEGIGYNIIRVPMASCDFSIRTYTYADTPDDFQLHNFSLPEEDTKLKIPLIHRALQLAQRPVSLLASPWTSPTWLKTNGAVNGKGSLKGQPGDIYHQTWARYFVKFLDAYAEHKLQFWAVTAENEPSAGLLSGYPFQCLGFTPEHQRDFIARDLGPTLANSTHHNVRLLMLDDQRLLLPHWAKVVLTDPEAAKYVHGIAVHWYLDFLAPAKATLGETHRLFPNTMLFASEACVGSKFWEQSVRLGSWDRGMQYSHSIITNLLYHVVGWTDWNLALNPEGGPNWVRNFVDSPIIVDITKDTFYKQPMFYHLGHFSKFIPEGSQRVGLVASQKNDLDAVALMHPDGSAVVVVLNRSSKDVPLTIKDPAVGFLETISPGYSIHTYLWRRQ
Sequence of Dual specificity protein kinase CLK4 (Homo sapiens) (Q9HAZ1 whole entry, looked up): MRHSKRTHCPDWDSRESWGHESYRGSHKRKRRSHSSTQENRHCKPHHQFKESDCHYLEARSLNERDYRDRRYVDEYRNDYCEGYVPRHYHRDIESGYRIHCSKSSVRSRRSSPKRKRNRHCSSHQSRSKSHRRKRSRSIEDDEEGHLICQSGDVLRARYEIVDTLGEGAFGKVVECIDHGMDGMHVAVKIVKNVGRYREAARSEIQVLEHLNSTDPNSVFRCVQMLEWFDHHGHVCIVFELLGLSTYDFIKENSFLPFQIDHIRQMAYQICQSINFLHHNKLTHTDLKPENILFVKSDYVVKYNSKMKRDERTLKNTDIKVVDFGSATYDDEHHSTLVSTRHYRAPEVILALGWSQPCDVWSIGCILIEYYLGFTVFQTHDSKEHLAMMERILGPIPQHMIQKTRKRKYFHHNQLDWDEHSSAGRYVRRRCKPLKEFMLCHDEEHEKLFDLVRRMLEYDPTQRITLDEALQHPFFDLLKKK
Sequence of Ubiquitin carboxyl-terminal hydrolase 1 (Homo sapiens) (O94782 whole entry, looked up): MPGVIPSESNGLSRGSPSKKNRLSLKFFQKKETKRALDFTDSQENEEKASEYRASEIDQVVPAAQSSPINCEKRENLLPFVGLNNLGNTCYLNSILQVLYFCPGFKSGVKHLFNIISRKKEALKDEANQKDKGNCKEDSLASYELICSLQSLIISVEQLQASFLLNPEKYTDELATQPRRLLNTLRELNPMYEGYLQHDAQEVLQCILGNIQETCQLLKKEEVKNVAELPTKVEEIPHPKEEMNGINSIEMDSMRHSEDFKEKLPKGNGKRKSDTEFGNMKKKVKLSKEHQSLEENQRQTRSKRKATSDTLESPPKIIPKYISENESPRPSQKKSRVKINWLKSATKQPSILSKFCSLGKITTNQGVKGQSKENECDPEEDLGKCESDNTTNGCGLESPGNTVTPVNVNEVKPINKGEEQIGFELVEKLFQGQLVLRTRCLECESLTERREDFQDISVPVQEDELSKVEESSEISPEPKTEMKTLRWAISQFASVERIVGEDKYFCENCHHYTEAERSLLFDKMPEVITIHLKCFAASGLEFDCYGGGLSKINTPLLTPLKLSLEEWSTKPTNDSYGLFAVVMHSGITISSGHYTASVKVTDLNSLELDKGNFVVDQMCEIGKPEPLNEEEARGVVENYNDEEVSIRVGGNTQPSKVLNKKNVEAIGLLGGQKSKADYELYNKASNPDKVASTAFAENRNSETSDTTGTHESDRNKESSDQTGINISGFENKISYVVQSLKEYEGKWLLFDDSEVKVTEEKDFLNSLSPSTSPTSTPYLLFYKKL
Sequence of Cytochrome P450 2D6 (Homo sapiens) (P10635 whole entry, looked up): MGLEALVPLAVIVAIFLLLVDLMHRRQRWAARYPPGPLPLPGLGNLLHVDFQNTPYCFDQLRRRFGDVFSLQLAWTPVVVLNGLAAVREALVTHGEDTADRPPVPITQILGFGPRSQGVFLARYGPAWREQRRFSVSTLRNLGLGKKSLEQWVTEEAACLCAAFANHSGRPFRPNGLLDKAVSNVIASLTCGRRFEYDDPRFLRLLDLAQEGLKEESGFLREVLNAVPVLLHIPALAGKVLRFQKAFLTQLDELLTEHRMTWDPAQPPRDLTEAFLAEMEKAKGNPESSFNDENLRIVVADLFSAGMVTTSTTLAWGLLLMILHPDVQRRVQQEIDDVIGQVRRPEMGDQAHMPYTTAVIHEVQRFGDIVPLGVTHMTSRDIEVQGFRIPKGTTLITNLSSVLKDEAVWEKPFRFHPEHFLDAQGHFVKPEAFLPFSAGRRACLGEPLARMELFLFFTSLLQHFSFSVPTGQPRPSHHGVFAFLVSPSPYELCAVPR

As for `O=C(c1ccncc1)N1CCC2(CC1)CN(c1cccc(-c3ccccc3)c1)C2`, the Potency is > 11.4 µM (inactive) in assay [1], 15.8 µM (active) in assay [3], > 46 µM (inactive) in [4] and 7.94 µM (active) in [6]. In addition, the activity change, negative = inhibition in assay [2] was -2.83% (inactive); in assay [8], -2.24% (inactive). Also, the Potency result in assay [5], in [7] and in assay [9] was “inactive” each time. For the same compound, the max response in assay [8] (setting [20]) was 13.1%; in assay [8] (setting [21]) it was 11.3%.

In the case of `N#Cc1ccccc1-c1ccc2ncnc(N3CCNCC3)c2c1`, the values for the Potency in assay [1], in assay [12] and in assay [4] were > 11.4 µM (inactive), > 46 µM (inactive) and > 46 µM (inactive), respectively. For the same compound, the activity change, negative = inhibition in assay [2] is 6.5% (inactive); in assay [10], 17.9% (inactive); in assay [8], 7.44% (inactive). In addition, the activity, negative = inhibition in assay [11] was 2.26% (inactive). Moreover, the compound was classed as inactive in assay [13], in assay [14] and in assay [15]. The Potency entry in assay [5], in assay [7], in assay [16] and in assay [9] was “inactive” each time. Also, the figures for the max response in assay [8] (setting [20]) and in assay [8] (setting [21]) were 18.9% and 26.9%, respectively.

With `Cc1noc(C)c1C(=O)N1CCC2(CC1)CCN(c1cccc(-c3ccccc3)c1)CC2`, the Potency is > 11.4 µM (inactive) in assay [1] and > 46 µM (inactive) in [4]. The activity change, negative = inhibition in assay [2] was -13.8% (inactive); in assay [8], -7.36% (inactive). In addition, the Potency entry in [3], in assay [5], in assay [6], in [17] and in [9] was “inactive” throughout. The compound was called inactive in assay [13]. The values for the max response in assay [8] (setting [20]) and in assay [8] (setting [21]) were -11.4% and -15.8%, respectively.

Regarding `c1csc(CNc2cc(-c3ccoc3)ncn2)c1`, the Potency was > 11.4 µM (inactive) in assay [1]; 2 µM (active) in [3]; > 46 µM (inactive) in assay [12]; > 46 µM (inactive) in assay [4]; 35.5 µM (active) in assay [18]. Further, the activity change, negative = inhibition in assay [2] is -0.901% (inactive); in assay [10] it was -2.52% (inactive). Further, the activity, negative = inhibition in assay [11] was 3.9% (inactive). Besides, the outcome in [13] was inactive. The Potency result in [5], in assay [7], in assay [19], in [16] and in assay [9] was “inactive” throughout.

On to `COCC(=O)N1CCC2(CC1)CN(C(c1ccccc1)c1ccccc1)C2`, for which the Potency in [1] is > 11.4 µM (inactive); in assay [4] it was > 46 µM (inactive); in [7] it was 25.1 µM (active); in assay [17], 2.51 µM (active). Moreover, the figures for the activity change, negative = inhibition in assay [2], in [10] and in assay [8] were 3.82% (inactive), 11.6% (inactive) and 2.84% (inactive), respectively. In addition, in assay [11], the activity, negative = inhibition is -8.6% (inactive). Further, the outcome in [13] was inactive. For the same compound, the Potency result in assay [5] and in [9] was “inactive” throughout. Besides, the values for the max response in [8] (setting [20]) and in [8] (setting [21]) were -11.5% and -6.58%, respectively.

For `COc1ccc(NC(=O)N2CC[C@@]3(CCCN(C(=O)c4ccc(OC)cc4)C3)C2)cc1`, the Potency was > 11.4 µM (inactive) in [1] and 25.1 µM (active) in [3]. Moreover, the activity change, negative = inhibition in assay [2] was 5.18% (inactive); in assay [8], 3.11% (inactive). Besides, the activity, negative = inhibition in assay [11] was 2.5% (inactive). In addition, the result in assay [13] was inactive. Moreover, the Potency entry in assay [5], in assay [7] and in assay [9] was “inactive” throughout. Also, the values for the max response in assay [8] (setting [20]) and in assay [8] (setting [21]) were 22% and 26.4%, respectively.
